Values joined by “and” are separate entries in the source; they are usually repeats but may differ in a detail not shown here. Equal values may be shown once. About 83,000 compounds went through this panel and 20% of them were active in at least one assay; those are over-represented in the sample as a whole.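 For each line, cells grew in 96-well plates with the test compound present at a single concentration for 48 hours.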 Active and inactive are the calls of the source. The calls were made as follows: active = growth percent below 10; inactive = the rest.

The assay deals with MDA-MB-468 breast. Description: NCI-60 one-dose screen, 48 h (100 = growth as untreated, 0 = no growth, -100 = all killed). The note with it: 10 µM unless noted.
Take `C[C@H](CCC(=O)O)[C@H]1CC[C@H]2[C@@H]3CC[C@@H]4/C(=C\c5ccco5)C(=O)/C(=C\c5ccco5)C[C@]4(C)[C@H]3CC[C@]12C`: the growth was 41.1% (inactive).
As for `COc1cc(/C=C/c2cc(/C=C/c3ccc(O)c(OC)c3)n(-c3ccccc3)n2)ccc1O`, the growth is -31.9% (active).
The value for `Cc1c(-c2ccccc2)[nH]c2ccccc12` was 88.1% (inactive); that for `COc1ccccc1/C=C1\COc2ccc(O)c(O)c2C1=O` was 12.6% (inactive).
Regarding `COc1ccc(-n2c(N)c(-c3nc4ccccc4[nH]3)cc(C#N)c2=O)cc1`, the growth is 93.1% (inactive).
On to `Nc1cc(-c2ccncc2)c[nH]c1=O`, for which the growth is 117% (inactive).
The figure for `Cc1c(N2CN3C[C@H](C)N4CN(c5c(C)n(C)n(-c6ccccc6)c5=O)CN5C[C@@H](C)N(C2)C3C54)c(=O)n(-c2ccccc2)n1C` (stereo not given in full) is 97.1% (inactive); for `C(=N\OCCc1ccccc1)/c1ccccn1` it is 112% (inactive) and 107% (inactive).
As for `CCCCCCCCNc1cc2c3c(c1)CCCN3CCC2`, the growth is -23% (active).
With `O=C(/C=C/c1ccc(Cl)cc1)c1ccc(-n2cc(CN3CCN(c4cc5c(cc4F)c(=O)c(C(=O)O)cn5C4CC4)CC3)nn2)cc1`, the growth was 74.4% (inactive).
The value for `Cc1cc(NCCCCNc2ccnc3cc(Cl)ccc23)nc(Nc2ccc(C(=O)N3CCCC3)cc2)n1` was -26.6% (active); that for `O[C@H](c1cc(C(F)(F)F)nc2c(C(F)(F)F)cccc12)[C@@H]1CCCCN1` was 27.3% (inactive) and -6.87% (active); that for `COc1ccc(/C(C#N)=C/c2cc(OC)c(OC)c(OC)c2)cc1` was 27.6% (inactive).
The figure for `CCOc1ccncc1[N+](=O)[O-]` is 104% (inactive); for `O=[N+]([O-])c1ccc2nc(N/N=C/c3ccc(O)cc3)sc2c1` it is 64.2% (inactive).
The value for `CN1CCCN(CCNc2nccc(-c3c(-c4cccc(O)c4)nc4sccn34)n2)S1(=O)=O` was 68.9% (inactive); that for `Clc1ccccc1[C@@H]1C[C@@H]2Cc3cc(Br)c4ccccc4c3N1O2` was 4.19% (active).
On to `OCC1OC(n2cnc3c(Cl)ncnc32)CC1O` (stereo not given), for which the growth was 91.9% (inactive).
The figure for `Cc1cc(O)c2c(c1)C(=O)c1cc(O)cc(O)c1C2=O` is 73.2% (inactive).
The figure for `COc1ccc(OC)c(CCn2cncc2-c2c[nH]c3cc(Br)ccc23)c1` is -5.69% (active); for `COc1ccc(S(=O)(=O)N(C(C)=O)c2ccccc2/C=C/c2cc[n+]([O-])cc2)cc1` it is 10.8% (inactive); for `Clc1ccc2c(NCCCN3CCOCC3)c3oc4ccccc4c3nc2c1` it is 35.7% (inactive).
The value for `NC(=O)NCCO` was 102% (inactive); that for `CC(C)(C)n1nnnc1C(Nc1cccc2c1OCO2)c1cc2cccc3ccc4cccc1c4c32` (stereo not given) was 51.7% (inactive); that for `COC(=O)c1c2c(c[n+]([O-])c1C)C(=O)C(NCc1ccccc1)=CC2=O` was -57.7% (active).

For the origin of these results see PubChem BioAssay (NCI).
